CYP2C9 activ – human CYP2C9 activators, primary screen, biochemical, luminescence; Cytochrome P450 2C9 (Homo sapiens), P11712; recombinant CYP2C9, luciferin-H conversion; active compounds read high; factor 1 = untreated enzyme, 0 = blocked; activation factor at 5 µM; 1.4% of 96,000 active; AID 1024, 2008;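 active = activation factor of 2 or more for CYP2C9 at a 5 µM dose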;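 also: 0 = sulfaphenazole-blocked wells and 1 = vehicle-only wells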
Cav32 inh – Cav3.2 calcium influx blockers – cell-based, Fluo-4 calcium fluorescence, FDSS, MLSMR library, primary screen; Cav3.2-expressing cells; active compounds read low; B-score at 10 µM; 4% of 100,000 active; AID 449739, 2010;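 active = single-dose well whose peak fluorescence ratio is a statistical outlier from its plate by either plate-standardised score or position-corrected B-score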
CYP2C9 inhib – blockers of cytochrome P450 2C9 activity – biochemical, luminescence, ADME assay, primary screen; P11712; CYP2C9 Supersomes, luciferin-H conversion; inhibition, % at 5 µM; 20% of 96,000 active;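 active = blocking of liver enzyme CYP2C9 beyond about 50% at 5 µM, limit read from the data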
CYP2C19 activ – human CYP2C19 activators, primary screen, biochemical, luminescence; recombinant CYP2C19, luciferin-H EGE luminescence; active compounds read high; 0 = fully inhibited enzyme, 1 = untreated enzyme; activation factor at 5 µM; 96,000 tested, under 10 active;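 active = activation factor of at least 2 at 5 µM in the primary screen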;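 also: 0 = wells with 2.5 mM tranylcypromine and 1 = vehicle-only wells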
Target sequence (P33261 whole entry, looked up): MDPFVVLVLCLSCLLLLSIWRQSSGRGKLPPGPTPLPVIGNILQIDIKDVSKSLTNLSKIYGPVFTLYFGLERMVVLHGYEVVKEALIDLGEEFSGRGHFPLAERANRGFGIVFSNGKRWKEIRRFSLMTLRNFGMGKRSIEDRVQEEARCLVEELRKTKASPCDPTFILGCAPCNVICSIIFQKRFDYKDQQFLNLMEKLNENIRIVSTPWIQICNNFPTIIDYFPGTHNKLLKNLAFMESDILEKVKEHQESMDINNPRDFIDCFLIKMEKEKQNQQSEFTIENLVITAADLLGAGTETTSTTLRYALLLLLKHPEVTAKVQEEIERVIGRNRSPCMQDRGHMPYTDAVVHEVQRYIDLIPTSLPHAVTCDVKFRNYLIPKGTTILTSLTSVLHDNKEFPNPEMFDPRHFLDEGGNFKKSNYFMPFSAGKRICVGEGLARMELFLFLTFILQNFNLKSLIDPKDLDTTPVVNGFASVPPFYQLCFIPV
CYP2C19 inhib – blockers of cytochrome P450 2C19 activity – biochemical, luminescence, ADME assay, primary screen. CYP2C19 Supersomes, luciferin-H EGE luminescence, 30 min. inhibition, % at 5 µM. 21% of 96,000 active;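 active = CYP2C19 inhibition above a set limit at 5 µM in the primary screen, cut at about 50% in these data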;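 also: plate controls were negative control wells for no effect and 2.5 mM tranylcypromine positive control for full effect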
Active calls of the source: *; nt = not tested or not shown. The list is not random: actives were taken first. Their share in the collection is about 27%.

SMILES	CYP2C9 activ	Cav32 inh	CYP2C9 inhib	CYP2C19 activ	CYP2C19 inhib
CCOc1cc(C2c3c(oc4cc(C)c(Cl)cc4c3=O)C(=O)N2Cc2ccco2)ccc1O (centres undefined)	0.9	0.413	13.7	1.1	-5.0
COC(=O)C1=C(C)OC(N)=C(C#N)C1c1ccsc1 (centres undefined)	nt	1.69	nt	nt	nt
COc1cccc(NC(=O)COc2ccc(N3CC(C(=O)NCC(C)C)CC3=O)cc2)c1 (centres undefined)	0.6	0.818	44.4	0.9	12.4
CCn1c(SCc2ccc(Cl)cc2)nnc1-c1ccccc1	nt	-2.9	nt	nt	nt
CC1=CC(C)(C)N(C(=O)C(C)N2C(=O)c3ccccc3C2=O)c2ccc(C)cc21 (centres undefined)	0.9	-3.17	7.2	0.2	82.9*
O=C(Nc1ccn(Cc2ccccc2F)n1)c1ccc(COc2cccc(Br)c2)cc1	0.1	-7.33*	87.8*	0.8	19.4
Cc1cccc(NC(=O)CC2NC3CCCCC3NC2=O)c1 (centres undefined)	1	0.314	-2.5	0.8	16.3
COc1ccc(N2CCN(c3nc4c(c(=O)n(C)c(=O)n4C)n3Cc3ccccc3)CC2)cc1	0.3	-0.371	67.5*	0.5	48.7
CCN(CC)S(=O)(=O)c1ccc(C)c(NC(=O)COC(=O)c2ccc(C)c(S(=O)(=O)N3CCOCC3)c2)c1	0	-4.16*	95.7*	0.1	91.5*
COc1ccc(/C=C(/C(=O)c2ccc(Cl)cc2Cl)n2cncn2)cc1	0.1	-1.9	91.2*	0.2	77.2*
CCS(=O)(=O)c1ccc(C(=O)Nc2cccc(Cl)c2)c(Cl)c1Cl	1.3	nt	-30.2	1	-0.4
CCCCN(C)C(=O)c1coc(=O)c2ccccc12	1	1.06	-0.8	0.9	10.0
Cn1cccc1Cc1nnc(SCC(=O)N2CCN(c3ccccc3)CC2)n1-c1ccc(F)cc1	0.9	-2.37	12.4	0.9	8.7
CCn1c(-c2cc(-c3ccc(OC(C)C)cc3)nc3ccccc23)n[nH]c1=S	0	-2.77	96.3*	0.3	73.5*
NC(=O)N1c2ccccc2C=Cc2ccccc21	nt	1.41	nt	nt	nt
COc1cc(NS(=O)(=O)c2ccc(F)cc2)c(OC)cc1NC(=O)C1CC1	0.8	0.354	16.2	0	97.9*
N#Cc1c(N2CCN(C(=O)c3ccco3)CC2)nc(-c2ccccc2)c2c1CCCC2	0.1	-3.17	86.1*	0.1	87.6*
COc1cccc(Cn2cnc3c(NS(=O)(=O)c4cccc(Cl)c4Cl)c(C)c(C)cc32)c1	0	-5.39*	96.4*	0.2	84.3*
Cc1ccc(N2CCN(C(=O)CNS(=O)(=O)c3ccc(Br)s3)CC2C)cc1 (centres undefined)	0.6	nt	38.1	0.5	52.5*
COc1ccc(Cc2nc(-c3ccc(Br)o3)no2)cc1OC	0.4	-1.19	64.9*	0.1	87.7*
COc1cc(NS(=O)(=O)c2ccc(OC)c(OC)c2)cc(OC)c1	0.3	-0.052	73.9*	0	99.5*
CCCCN(C)C(=O)c1c[nH]c2ccc(S(=O)(=O)N3CCOCC3)cc2c1=O	nt	0.249	nt	nt	nt
Cc1ccc(NC(=O)C2CCN(S(=O)(=O)c3cnc[nH]3)CC2)nc1	0.7	-0.989	32.2	0.9	6.7
O=C(Nc1ccc(O)c2c(=O)cc(-c3ccccc3Cl)oc12)c1cccs1	nt	1.5	nt	nt	nt
Fc1cccc(C[n+]2csc3ccccc32)c1	0.4	0.174	61.6*	0.6	36.8
SMILES	CYP2C9 activ	Cav32 inh	CYP2C9 inhib	CYP2C19 activ	CYP2C19 inhib
CNC(=O)CN(c1ccc2c(c1)OCCO2)S(C)(=O)=O	1.3	-1.16	-32.7	1.1	-6.1
Cc1nc2sc(C(c3ccco3)N3CCN(C(c4ccccc4)c4ccccc4)CC3)c(O)n2n1 (centres undefined)	0.7	-5.39*	33.3	0.8	20.2
CCOc1ccccc1CN1C(=O)c2ccccc2C1C(=O)NCC1CCCO1 (centres undefined)	1.1	0.774	-6.5	0.9	8.5
CCOC(=O)c1ccc(NCc2ccc(N(C)C)cc2)cc1	1	-0.0359	3.5	0.5	54.1*
O=C(NCCCN1CCCC1=O)c1cccs1	1	nt	-2.3	0.9	11.7
COc1ccccc1CNC(=O)C[n+]1ccccc1	0.8	-0.0116	21.9	1.1	-7.2

Compound activity: PubChem BioAssay, several laboratories
